This is a sample that favours compounds with a hit; in the whole collection about 1.6% have one here.
eIF4H inh = inhibitors of RNA binding by human eIF4H; Q15056; eIF4H fluorescence polarization binding assay; 0.94% of 290,000 active; inhibition, % at 35 µM;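 further: calls also rest on retests at 20 µM and on dose response follow-up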
MLLE-PAM2 inh = blocks PAM2 peptide binding to the PABP1 MLLE domain; P11940; GST-MLLE / FITC-PAM2 fluorescence polarization; inhibition, % at 20 µM; 0.36% of 360,000 active; in the data active means inhibition above about 35%, passing the limit was not always enough
PABP polyA inh = blocks human PABP binding to poly(A) RNA; inhibition, % at 35 µM; 1% of 290,000 active; fluorescence polarization; AID 2014;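 further: calls also rest on retests at 20 µM and on dose response follow-up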
eIF4E 4G PPI = inhibitors of eIF4E and eIF4G interaction in translation initiation. P63073+Q04637. TR-FRET eIF4E-eIF4GI(517-606) binding, 2 h. inhibition, % at 21.7 µM. 0.37% of 220,000 active. AID 782;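 active means inhibition above about 30%, limit read from the data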
PERK inhibitor = blocks human PERK kinase; CHO PERK-DD fusion, SEAP luminescence translation reporter; 0.17% of 220,000 active; inhibition, % at 5.6 µM;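 active means inhibition above the mean inhibition of all tested compounds plus 3 SD, set separately per screening campaign, cut at about 2.9% in these data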;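 further: PERK kinase domain activated by AP20187 dimerizer at 100 nM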
Of the large screens only hits and unclear results are named; the others gave an inactive call. Unless noted, how the calls were made is not given here.

Cc1cc(Cl)ccc1Oc1nc(-c2ccccc2)ncc1S(C)(=O)=O	none
O=C(NN1C(=O)/C(=C/c2ccc(O)cc2)SC1=S)c1ccccc1O	PABP polyA inh 53 (no result: eIF4E 4G PPI, PERK inhibitor)
COC(=O)c1cc2oc(C)cc2n1CC(=O)N(C)c1ccccc1	none
COCCn1c(=NC(=O)c2ccc3c(c2)OCO3)c(C#N)cc2c(=O)n3cccc(C)c3nc21	none (no result: MLLE-PAM2 inh)
CCSc1ccccc1C(=O)NCc1ccc(S(N)(=O)=O)cc1	none
CCN(CC)CCCN1C(=O)C(=O)/C(=C(/O)c2cc(C)ccc2C)C1c1cccnc1 (stereo not drawn)	none
CCOc1ccc(NC(=S)NC(=O)c2cccnc2)c([N+](=O)[O-])c1	MLLE-PAM2 inh 44 (no result: eIF4E 4G PPI, PERK inhibitor)
CN(Cc1ccccc1)C(=O)COC(=O)c1ccc(-n2cnnn2)cc1	none (no result: eIF4H inh, PABP polyA inh, eIF4E 4G PPI, PERK inhibitor)
O=C(N/N=C/c1ccc2c(c1)OCO2)c1sc2cc(Cl)ccc2c1Cl	eIF4E 4G PPI 30
CCN(CC)C(=O)COC(=O)c1cc(-c2ccco2)nc2ccccc12	eIF4H inh 82, PABP polyA inh 64, eIF4E 4G PPI 34
CCCN(CCC)S(=O)(=O)c1ccc(C(=O)NCc2ccco2)cc1	none (no result: eIF4E 4G PPI, PERK inhibitor)
CCc1ccc(-c2cc(C(=O)NN3CCOCC3)c3ccccc3n2)cc1	none
CCOc1cc(C(=O)Nc2ccc(N3CCOCC3)cc2)cc(Br)c1OC	none
COc1ccc(-c2ccc(-c3noc(-c4cccs4)n3)c(OC)n2)cc1	eIF4H inh 29, PABP polyA inh 50
Oc1ccc(C=NCCc2ccccc2)cc1	none (no result: eIF4E 4G PPI, PERK inhibitor)
CCOc1ccc(-n2ccc(=O)c(C(=O)Nc3ccc(S(=O)(=O)Nc4nccs4)cc3)n2)cc1	none (no result: eIF4E 4G PPI, PERK inhibitor)
c1ccc(CSc2nnc3c(n2)OC(c2ccco2)Nc2ccccc2-3)cc1 (stereo not drawn)	eIF4H inh 4.0
Cc1ccc(C)c(S(=O)(=O)C(C#N)c2nc3ccccc3nc2N2CCCC2)c1 (stereo not drawn)	eIF4H inh inconclusive, PABP polyA inh inconclusive
Nc1ccc2nc(-c3ccccc3)c(-c3ccccc3)nc2c1	eIF4H inh 70 (no result: eIF4E 4G PPI, PERK inhibitor)
NC(=O)N/N=C/c1sc(=O)n(-c2ccccc2)c1Cl	none
CCC(CC)C(=O)Nc1cc([N+](=O)[O-])ccc1F	none
Cc1cc(C(=O)NC(=S)Nc2cccc(NC(=O)C(C)C)c2)ccc1[N+](=O)[O-]	MLLE-PAM2 inh 38.1
N=c1c(S(=O)(=O)c2ccccc2)cc2c(=O)n3ccccc3nc2n1Cc1ccco1	eIF4H inh 95, PABP polyA inh 60 (no result: eIF4E 4G PPI)
O=C(NCC(c1ccco1)N1CCN(c2ccccc2)CC1)C1CCCCC1 (stereo not drawn)	none (no result: eIF4H inh, PABP polyA inh, eIF4E 4G PPI, PERK inhibitor)
COc1ccc(-c2ccc(C3C(C#N)=C(N)Oc4n[nH]c(C)c43)o2)cc1 (stereo not drawn)	eIF4H inh inconclusive, PABP polyA inh 84
CC(=O)Nc1cncc(-c2cccc(C(=O)NC3CC3)c2)n1	none (no result: eIF4H inh, PABP polyA inh, eIF4E 4G PPI, PERK inhibitor)
CCC(=O)NCc1nc2ccccc2n1Cc1ccccc1F	none
CC(O)Cn1ccccc1=N (stereo not drawn)	eIF4H inh 82.6, PABP polyA inh 72.6 (no result: eIF4E 4G PPI)
COC(=O)C(C)N1C(=O)S/C(=C\c2ccc(-c3ccc(C(=O)O)cc3C)o2)C1=O (stereo not drawn)	eIF4H inh 51.7, PABP polyA inh 45.1 (no result: eIF4E 4G PPI, PERK inhibitor)
CCOC(=O)N1CCc2c(sc(NC(=O)c3ccc(S(=O)(=O)N4CCCC4)cc3)c2C#N)C1	none
O=C(/C=C/c1ccc(Br)o1)Nc1nccs1	eIF4H inh 57, PABP polyA inh 7.4
N=c1c(C(=O)NCc2ccccc2)cc2c(=O)n3ccccc3nc2n1Cc1ccco1	eIF4H inh 84, PABP polyA inh 52 (no result: eIF4E 4G PPI)
O=C(CN1C(=O)/C(=C/c2ccco2)SC1=S)NC1CCS(=O)(=O)C1 (stereo not drawn)	eIF4H inh 74, PABP polyA inh 51 (no result: eIF4E 4G PPI, PERK inhibitor)
O=C(OCc1ccccc1)N1CCC2CC1c1cc(Cl)ccc12 (stereo not drawn)	none (no result: eIF4H inh, PABP polyA inh, eIF4E 4G PPI, PERK inhibitor)
CCOC(=O)c1c(OCC)[nH]c2c1cc(O)c1ccccc12	eIF4H inh 72, PABP polyA inh 109
O=C(c1ccc(Cl)c(S(=O)(=O)N2CCOCC2)c1)N(Cc1ccco1)Cc1cccs1	none (no result: eIF4H inh, PABP polyA inh, eIF4E 4G PPI, PERK inhibitor)
COCCCNc1nc2ccccc2nc1NS(=O)(=O)c1cccc(Cl)c1	MLLE-PAM2 inh 43 (no result: eIF4E 4G PPI, PERK inhibitor)
COC(=O)C(CC(=O)O)NCc1ccco1 (stereo not drawn)	none
CCOC(=O)C1=C(O)/C(=C\c2ccc(O)c(OCC)c2)N=C1C	none
COc1ccc(NS(=O)(=O)c2ccc(Cl)s2)cn1	eIF4H inh inconclusive, MLLE-PAM2 inh 58, PABP polyA inh inconclusive
COC(=O)C(NC(C)=O)(Nc1ccc(C)cn1)C(F)(F)F (stereo not drawn)	PERK inhibitor 3.4
CCc1ccccc1NC(=O)CSc1ccsc1[N+](=O)[O-]	none
O=C(O)c1ccccc1C(=O)NCC(O)COCC1CC=CCC1 (stereo not drawn)	none
CO/N=C/C(C#N)c1ncc(C(F)(F)F)cc1Cl (stereo not drawn)	eIF4E 4G PPI 83.3
COc1ccc(OC)c(NC(=O)CSc2nc3ccccc3cc2Cc2ccccc2)c1	PERK inhibitor 2.9
Cc1ccc(N2C(=O)/C(=C\c3ccco3)SC2=S)cc1	eIF4H inh 77, PABP polyA inh 28
CCOC(=O)c1c(N)sc2c1CCS(=O)(=O)C2	MLLE-PAM2 inh 39
CNc1cncc(-c2c(OC)cccc2OC)n1	none (no result: eIF4H inh, PABP polyA inh, eIF4E 4G PPI, PERK inhibitor)
CCOC(=O)CN1C(=O)/C(=C2\SC(=S)N(NC(=O)c3cccnc3)C2=O)c2ccccc21	MLLE-PAM2 inh 43 (no result: eIF4E 4G PPI, PERK inhibitor)
COc1cc(/C=C/C(=O)Nc2cc(S(=O)(=O)N3CCOCC3)ccc2N2CCCC2)cc(OC)c1OC	MLLE-PAM2 inh 40
O=C(CSc1nccc(=O)[nH]1)Nc1ccc2c(c1)OCCO2	none
CCOC(=O)c1c(/N=C/c2ccc(O)cc2O)sc2c1CCC2	eIF4H inh 65, PABP polyA inh active (no result: MLLE-PAM2 inh)
COc1ccc(N(C(C)C(=O)Nc2ccc(S(=O)(=O)N3CCCCC3)cc2)S(C)(=O)=O)cc1 (stereo not drawn)	none (no result: eIF4E 4G PPI, PERK inhibitor)
Nc1ccc(/C=C/C(=O)c2cccs2)cc1	eIF4H inh 65
Cc1ccc(NC(=O)C2C(c3ccccc3)C2(Cl)Cl)c(C)c1 (stereo not drawn)	eIF4H inh inconclusive, PABP polyA inh active
CC(Cc1cccs1)NC(=S)Nc1ccc(F)cc1 (stereo not drawn)	none
Cc1ccc(/C=c2\sc3nc(-c4ccccc4Br)nn3c2=O)o1	none
Cc1nc([N+](=O)[O-])cn1C(C)C	none
CC(C)n1c(=S)[nH]c2scc(-c3cccs3)c2c1=O	PABP polyA inh inconclusive, eIF4E 4G PPI 42
COc1ccc(C(=O)NC(=S)Nc2cccc(NC(=O)c3ccco3)c2)cc1[N+](=O)[O-]	MLLE-PAM2 inh 42
